Experimental data from ChEMBL document CHEMBL4808148, “HDAC6 screening dataset using tau-based substrate in an enzymatic assay yields selective inhibitors and activators” (2021).
The campaign covered roughly 5,600 compounds. About 390 (7%) showed an effect of 50% or more. The sample as a whole holds a higher share of strong results than the screen did.

Target: T1, Protein deacetylase HDAC6 (Homo sapiens) (UniProt Q9UBN7)
T1 sequence (whole entry): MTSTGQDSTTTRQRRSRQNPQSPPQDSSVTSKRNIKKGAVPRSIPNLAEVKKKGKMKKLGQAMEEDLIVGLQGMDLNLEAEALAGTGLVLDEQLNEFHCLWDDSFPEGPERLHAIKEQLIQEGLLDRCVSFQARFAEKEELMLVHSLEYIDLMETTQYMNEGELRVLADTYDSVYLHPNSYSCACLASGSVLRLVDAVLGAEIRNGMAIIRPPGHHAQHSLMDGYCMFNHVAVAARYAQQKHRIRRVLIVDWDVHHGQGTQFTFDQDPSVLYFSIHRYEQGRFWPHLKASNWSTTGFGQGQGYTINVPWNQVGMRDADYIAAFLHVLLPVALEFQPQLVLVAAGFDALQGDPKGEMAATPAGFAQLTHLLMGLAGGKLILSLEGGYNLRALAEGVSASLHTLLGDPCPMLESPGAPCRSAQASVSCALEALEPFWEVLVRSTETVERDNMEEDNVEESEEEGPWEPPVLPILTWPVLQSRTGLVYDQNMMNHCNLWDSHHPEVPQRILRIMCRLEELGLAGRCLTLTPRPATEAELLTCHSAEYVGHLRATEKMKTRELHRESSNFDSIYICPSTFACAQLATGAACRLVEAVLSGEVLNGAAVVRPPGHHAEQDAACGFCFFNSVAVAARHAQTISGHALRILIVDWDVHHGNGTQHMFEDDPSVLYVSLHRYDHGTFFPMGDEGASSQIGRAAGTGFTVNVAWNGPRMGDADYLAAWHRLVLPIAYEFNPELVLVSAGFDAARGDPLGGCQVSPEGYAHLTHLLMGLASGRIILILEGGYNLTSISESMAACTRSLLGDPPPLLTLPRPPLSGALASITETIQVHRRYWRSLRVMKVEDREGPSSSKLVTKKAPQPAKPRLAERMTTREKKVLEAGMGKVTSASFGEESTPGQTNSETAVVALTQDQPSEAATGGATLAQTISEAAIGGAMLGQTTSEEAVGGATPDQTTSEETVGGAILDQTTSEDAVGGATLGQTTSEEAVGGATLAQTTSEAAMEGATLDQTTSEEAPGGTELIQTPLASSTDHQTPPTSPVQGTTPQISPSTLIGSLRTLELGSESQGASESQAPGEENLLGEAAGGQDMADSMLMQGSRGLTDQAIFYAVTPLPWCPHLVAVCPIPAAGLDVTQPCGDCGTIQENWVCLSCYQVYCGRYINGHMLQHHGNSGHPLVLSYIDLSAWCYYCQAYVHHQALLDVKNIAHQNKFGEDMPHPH
Settings: at 10 µM

| Structure (SMILES) | inhibition [%] |
| --- | --- |
| COC(=O)[C@H](Cc1ccc([N+](=O)[O-])cc1)NC(=O)c1cccc2ccccc12 | 10.5 |
| O=C(NCc1ccccc1)c1csc(Nc2ccncn2)n1 | 44.2 |
| COc1cc([C@@H]2c3cc4c(cc3[C@@H](O[C@@H]3O[C@@H]5CO[C@@H](C)O[C@H]5[C@H](O)[C@H]3O)[C@H]3COC(=O)[C@H]23)OCO4)cc(OC)c1OP(=O)(O)O | 5.48 |
| CC(=O)[C@]1(N)Cc2c(O)c3c(c(O)c2[C@@H](O[C@H]2C[C@H](O)[C@H](O)CO2)C1)C(=O)c1ccccc1C3=O | 18.4 |
| COc1cc(N2CCN(C)CC2)ccc1Nc1ncc2c(n1)N(C)c1ccccc1C(=O)N2C | 0.79 |
| CCCC(=O)c1cc(F)ccc1OCC(O)CNC(C)(C)C (configuration not stated) | -1.16 |
| N=C(NCCC[C@H](N)C(=O)O)N[N+](=O)[O-] | 104 |
| Cc1c(N)cccc1Cn1ccc(OCCc2cccs2)cc1=O | -7.53 |
| O=C1NC(=O)/C(=C\c2ccc(-c3ccc(F)cc3)o2)S1 | 60.3 |
| CC(C)Nc1nc2cc(Cl)c(Cl)cc2n1[C@H]1O[C@@H](CO)[C@H](O)[C@@H]1O | 82.2 |
| O=C1C(=Cc2cccnc2)C(=O)c2ccccc21 | 27.6 |
| CC(C)[C@@H]1C(=O)N(S(C)(=O)=O)[C@@H]2CCN(C(=O)/C=C/CN3CCCCC3)[C@H]21 | -9.25 |
| Cc1cccc(/C=N/Nc2cc(N3CCOCC3)n3nc(-c4ccncc4)cc3n2)c1 | -1.46 |
| NC(=O)Cc1cccc(C(=O)c2ccccc2)c1N | 48.4 |
| C=CC(=O)N1CCC[C@@H](n2c(=O)n(-c3ccc(Oc4ccccc4)cc3)c3c(N)ncnc32)C1 | 9.93 |
| COC(=O)C[C@@](O)(CCC(C)(C)O)C(=O)O[C@@H]1C(OC)=C[C@]23CCCN2CCc2cc4c(cc2[C@@H]13)OCO4 | -1.89 |
| O=C(NO)c1cnc(N2CCN(S(=O)(=O)c3ccc4ccccc4c3)CC2)nc1 | 102 |
| C[C@H](N)Cc1c[nH]cn1 | 7.87 |
| CCCN(CCC)C(=O)C(CCC(=O)OCCCN1CCN(CCOC(=O)Cc2c(C)n(C(=O)c3ccc(Cl)cc3)c3ccc(OC)cc23)CC1)NC(=O)c1ccccc1 (configuration not stated) | -4.35 |
| O=C(CO)[C@@H](O)[C@@H](O)[C@H](O)CO | 3.04 |
| CCc1c2c(nc3ccc(OC(=O)N4CCC(N5CCCCC5)CC4)cc13)-c1cc3c(c(=O)n1C2)COC(=O)[C@]3(O)CC | -2.26 |

| Structure (SMILES) | inhibition [%] |
| --- | --- |
| CN(Cc1cccc(-c2ccccc2)c1)C(=O)Oc1ccc(-c2ccc(C(N)=O)cc2)cc1 | 25.7 |
| Cc1cc(-c2cc(OC(=O)c3ccccc3)ccc2Cl)cc2nnc(Nc3ccc(OCCN4CCCC4)cc3)nc12 | -4.96 |
| CN1[C@@H]2CC[C@H]1C[C@@H](OC(=O)N1Cc3ccccc3NC1=O)C2 | -7.98 |
| CC(C)(C)NCC(O)c1cc(Cl)c(N)c(C(F)(F)F)c1 (configuration not stated) | 16.6 |
| CC(C)(C)c1ccc(-c2nc3ccccc3[nH]2)cc1 | 105 |
| CNC1CC(c2ccc(Cl)c(Cl)c2)c2ccccc21 (configuration not stated) | 30.3 |
| CC(C)(C)NCC(O)c1cc(Br)no1 (configuration not stated) | 18.5 |
| CCOc1ccc(S(=O)(=O)O)c2cccnc12 | 102 |
| CC(=O)Oc1c(C)cccc1C(=O)O | 17 |
| COc1ccc(Nc2ccn(-c3ccccc3)n2)cc1 | 101 |
| CN(C)C(=O)CCSC(SCCC(=O)O)c1cccc(/C=C/c2ccc3ccc(Cl)cc3n2)c1 (configuration not stated) | 10.8 |
| CN(C)[C@@H](CCOc1cccc2ccccc12)c1ccccc1 | 53 |
| CCOC(=O)Nc1nc2ccccc2[nH]1 | 34.2 |
| C[C@]12CCC(=O)C[C@@H]1CC[C@@H]1[C@@H]2CC[C@]2(C)[C@@H](O)CC[C@@H]12 | 6.85 |
| O=C1c2cc(Cl)ccc2OC2CCON12 (configuration not stated) | 8.29 |
| Cn1c(C#N)ccc1-c1ccc2c(c1)C(C)(C)OC(=S)N2 | 12.5 |
| CCCCN(CCCC)C(=O)CN1C[C@H](c2ccc3c(c2)OCO3)[C@@H](C(=O)O)[C@@H]1c1ccc(OC)cc1 | 34.1 |
| O=[N+]([O-])c1cc(Cl)ccc1S(=O)(=O)c1ccccc1 | 13.8 |
| O=C(NCCN1CCC2(CC1)C(=O)NCN2c1cccc(F)c1)c1ccc(F)c(F)c1 | 7.38 |
| CNC(=O)c1ccccc1Nc1nc(Nc2ccc3c(c2OC)CCC[C@H](N2CCN(CCO)CC2)C3)ncc1Cl | 11.5 |
| C=CCN1CC[C@]23c4c5ccc(O)c4O[C@H]2[C@@H](OCCOCCOCCOCCOCCOCCOCCOC)CC[C@@]3(O)[C@H]1C5 | 3.73 |

| Structure (SMILES) | inhibition [%] |
| --- | --- |
| CNc1ccc([N+](=O)[O-])cc1-n1cnc(-c2ccc(C(F)(F)F)cc2)c1 | -2.07 |
| C#CCC(Cc1cnc2nc(N)nc(N)c2n1)c1ccc(C(=O)N[C@@H](CCC(=O)O)C(=O)O)cc1 (some centres not stated) | 30 |
| O=C(NNc1ccccc1)c1ccncc1 | 19 |
| O=C1C2CC=CCC2C(=O)N1SC(Cl)(Cl)Cl (configuration not stated) | 59.5 |
| COc1cccc2c1c(O)c(C(=O)N(C)c1ccc(C(F)(F)F)cc1)c(=O)n2C | -4.13 |
| CCCCC(F)(F)[C@@]1(O)CC[C@H]2[C@@H](CC(=O)[C@@H]2CCCCCCC(=O)O)O1 | 26.8 |
| CC1(C)S[C@@H]2[C@H](NC(=O)[C@H](NC(=O)N3CCNC3=O)c3ccccc3)C(=O)N2[C@H]1C(=O)O | 13.9 |
| CON(C)C(=O)[C@H](O)[C@H](Cc1ccccc1)NC(=O)c1cc2cc(Cl)ccc2[nH]1 | 5.68 |
| COC1(C[S+]([O-])c2ccccc2)CCN(CCc2c[nH]c3ccc(F)cc23)CC1 (configuration not stated) | 4.5 |
| C/C(=C(/CCOC(=O)C(C)C)SS/C(CCOC(=O)C(C)C)=C(\C)N(C=O)Cc1cnc(C)nc1N)N(C=O)Cc1cnc(C)nc1N | 9.58 |
| CNC(=O)Oc1cccc2ccccc12 | 25.3 |
| COc1ccc(C(=O)CCC(=O)O)c2ccccc12 | 0.61 |
| CS(=O)(=O)c1ccc(-c2cnc(N)c(C(=O)Nc3ccccc3)n2)cc1 | 6.2 |
| CN1CC[C@@H](NC(=O)Nc2ccc(C#N)cc2)C[C@@H]1c1nc2ccccc2[nH]1 | -9.46 |
| COc1cc(O)c(C(=O)c2ccccc2)cc1S(=O)(=O)O | -4.32 |
| CCN1C[C@H](C)n2c(c(O)c3c(=O)n(Cc4ccc(F)c(Cl)c4)nc(C(=O)NC)c32)C1=O | 19.2 |
| Cc1ccc(-n2nc(C(C)(C)C)cc2NC(=O)NCc2cc(F)ccc2Oc2ccc3c(cnn3CCO)c2)cc1 | 30.6 |
| O=S(=O)(c1ccccc1F)N1CCOc2c(N3CCNCC3)cccc21 | 3.08 |
| O=C(Oc1cccc2cccnc12)c1ccccc1 | 87.1 |
| CO/N=C(\C(=O)N[C@@H]1C(=O)N2C(C(=O)O)=C(CSc3nc(C)c(CC(=O)O)s3)CS[C@H]12)c1csc(N)n1 | 2.2 |
